Assay [1] can be described thus: qHTS assay to test for compound auto fluorescence at 535 nm (green) in HEK293 cells (AID 720680). In general terms: qHTS replaces the single test concentration by a dilution series.
Assay [2] is described as follows: qHTS assay to test for compound auto fluorescence at 460 nm (blue) in HEK293 cell free culture (AID 720681). The gist of the method: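 Blue fluorescence (Ex 405/Em 460 nm, triamterene-equivalent) was read immediately after pin transfer of compound or DMSO into medium (DMEM, 10% FBS) without cells.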
The nature of assay [3]: qHTS assay to test for compound auto fluorescence at 535 nm (green) in HEK293 cell free culture (AID 720682). The gist of the method: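 Compounds were pin-transferred into cell-free DMEM with 10% FBS, and green fluorescence was read at excitation 485 nm and emission 535 nm. Intensities were expressed as fluorescein-equivalent values.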
A short description of assay [4]: qHTS assay to test for compound auto fluorescence at 590 nm (red) in HEK293 cell free culture (AID 720683). The gist of the method:
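Red-channel autofluorescence of compounds in culture medium (DMEM, 10% FBS), no cells, measured at 540/590 nm. Rose Bengal sodium is the reference fluorophore for equivalence.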

A short description of assay [5]: qHTS assay to test for compound auto fluorescence at 590 nm (red) in HepG2 cell free culture (AID 720684). The gist of the method:
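No cells present: MEM + 10% FBS only. Compound pinned in, red label read (540/590 nm). Activity = fluorescence equivalent to Rose Bengal sodium.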

Assay [6] can be described thus: qHTS assay to test for compound auto fluorescence at 460 nm (blue) in HepG2 cell free culture (AID 720685). Summed up: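 Cell-free plates of MEM plus 10% FBS received 23 nL compound or DMSO vehicle; blue-channel (405/460 nm) intensity scored against triamterene as reference fluorophore.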
Assay [7] can be described thus: qHTS assay to test for compound auto fluorescence at 535 nm (green) in HepG2 cell free culture (AID 720686).
Assay [8] is described as follows: qHTS assay to test for compound auto fluorescence at 460 nm (blue) in HepG2 cells (AID 720687). The gist of the method: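 Blue-channel autofluorescence (Ex/Em 405/460 nm, triamterene-equivalent) was measured after 1 hr compound exposure at 37 C, 5% CO2. Cells were HepG2, plated overnight at 37 C in MEM plus 10% FBS.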
Assay [9] in a line: qHTS assay to identify small molecule antagonists of the glucocorticoid receptor (GR) signaling pathway - cell viability counter screen (AID 720693). Also: nearly all actives have a fitted effect of over 55% in size.
Assay [10] is described as follows: qHTS assay for identifying genotoxic compounds that show differential cytotoxicity against isogenic chicken DT40 cell lines with known DNA damage response pathways - wild type cell line (AID 743012). Also: nearly all actives have a fitted effect of over 60% in size. Also: potency is read from the fitted curve at half-maximal effect. The gist of the method:
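Cytotoxicity in repair-proficient parental chicken DT40 cells serves as the comparator for Rad54/Ku70- and Rev3-deficient lines. Cells were exposed to compounds for 40 h at 37 C/5% CO2, and ATP-based luminescence (CellTiter-Glo) measured viability.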

A short description of assay [11]: qHTS assay for identifying genotoxic compounds that show differential cytotoxicity against isogenic chicken DT40 cell lines with known DNA damage response pathways - Rev3 mutant cell line (AID 743014). Also: nearly all actives have a fitted effect of over 55% in size. Also: potency is read from the fitted curve at half-maximal effect.
A short description of assay [12]: qHTS assay for identifying genotoxic compounds that show differential cytotoxicity against isogenic chicken DT40 cell lines with known DNA damage response pathways - Rad54/Ku70 mutant cell line (AID 743015). Also: nearly all actives have a fitted effect of over 60% in size. Also: potency is read from the fitted curve at half-maximal effect.
Assay [13] is described as follows: qHTS assay to identify small molecule antagonists of the androgen receptor (AR) signaling pathway - cell viability counter screen (AID 743033; also: nearly all actives have a fitted effect of over 45% in size).
A short description of assay [14]: qHTS assay to identify small molecule antagonists of the androgen receptor (AR) signaling pathway using the MDA cell line - cell viability counter screen (AID 743041; also: nearly all actives have a fitted effect of over 45% in size). The gist of the method: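 Using the breast carcinoma line MDA-kb2 AR-luc, test chemicals were co-incubated with R1881 for 16 h; CellTiter-Fluor reagent, added at 15.5 h, provided a fluorescence measure of live cells.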

Assay [15] concerns the target Androgen receptor (Homo sapiens) (UniProt P10275). The assay is described as follows: qHTS assay to identify small molecule agonists of the androgen receptor (AR) signaling pathway (AID 743036; active = well fitted activation curve with a large enough effect in the signal ratio in the repeat runs, with a control signal flat, not every such curve was filed as active; the % refers to the signal ratio). Summed up:
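Activation was read as beta-lactamase FRET signal from LiveBLAzer B/G substrate, added for 2 h at room temperature. Before that, GeneBLAzer AR-UAS-bla GripTite (HEK293) cells had 16 h compound exposure at 37C.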

For assay [16] the target is unchanged. The assay is described as follows: qHTS assay to identify small molecule agonists of the androgen receptor (AR) signaling pathway using the MDA cell line (AID 743040; also: nearly all actives have a fitted effect of over 20% in size). Summed up: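 Stable MMTV-luciferase reporter in MDA-kb2 cells; note the promoter carries GR as well as AR response elements. 16 h compound treatment, 37C, 0% CO2; ONE-Glo luminescence endpoint.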

Assay [17] shares this target. The assay is described as follows: qHTS assay to identify small molecule antagonists of the androgen receptor (AR) signaling pathway using the MDA cell line (AID 743042; also: nearly all actives have a fitted effect of over 55% in size). Summed up: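 Antagonist mode: compounds plus R1881 agonist added to MDA-kb2 AR-luc cells, incubated 16 h at 37C. Luciferase reporter luminescence quantified, with multiplexed CellTiter-Fluor readout for cell viability.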

Assay [18] has the same target. The assay is described as follows: qHTS assay to identify small molecule antagonists of the androgen receptor (AR) signaling pathway (AID 743035; active = well fitted inhibition curve with a large enough effect in the signal ratio in the repeat runs, not every such curve was filed as active; the % refers to the signal ratio). The gist of the method:
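Steps: seed AR-UAS-bla GripTite HEK293 cells, incubate 4 h at 37C; pin in test compound, then add agonist R1881; incubate 16 h at 37C; add LiveBLAzer B/G FRET substrate, 2 h at room temperature; read fluorescence.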

Assay [19] addresses Glucocorticoid receptor (Homo sapiens) (UniProt P04150). The assay is described as follows: qHTS assay to identify small molecule agonists of the glucocorticoid receptor (GR) signaling pathway (AID 720691; active = well fitted activation curve with a large enough effect in the signal ratio in the repeat runs, not every such curve was filed as active; the % refers to the signal ratio). Summed up:
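Steps: seed GR-bla HeLa cells, incubate 4 h at 37 C/5% CO2; pin-transfer DMSO-dissolved compounds; incubate 18 h at 37 C; add LiveBLAzer B/G FRET substrate; after 2 h at room temperature, measure fluorescence.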

Unmarked numbers belong to inactive results. Results filed as inconclusive are left out. Active and inactive are the calls of the source. Unless noted, calls follow the shape of the dose curve; as a rule, active = well fitted curve in the direction sought with a large enough effect in the repeat runs; inconclusive = weak or mixed curves; inactive = no such curve, though single readings can be large; an effect the other way counts as inactive or inconclusive.

This note sets out measurements from PubChem BioAssay (Tox21).
% is scaled to controls: 0 for no effect and ±100 for the full control effect.

Chain of Androgen receptor (Homo sapiens) (P10275 whole entry, looked up): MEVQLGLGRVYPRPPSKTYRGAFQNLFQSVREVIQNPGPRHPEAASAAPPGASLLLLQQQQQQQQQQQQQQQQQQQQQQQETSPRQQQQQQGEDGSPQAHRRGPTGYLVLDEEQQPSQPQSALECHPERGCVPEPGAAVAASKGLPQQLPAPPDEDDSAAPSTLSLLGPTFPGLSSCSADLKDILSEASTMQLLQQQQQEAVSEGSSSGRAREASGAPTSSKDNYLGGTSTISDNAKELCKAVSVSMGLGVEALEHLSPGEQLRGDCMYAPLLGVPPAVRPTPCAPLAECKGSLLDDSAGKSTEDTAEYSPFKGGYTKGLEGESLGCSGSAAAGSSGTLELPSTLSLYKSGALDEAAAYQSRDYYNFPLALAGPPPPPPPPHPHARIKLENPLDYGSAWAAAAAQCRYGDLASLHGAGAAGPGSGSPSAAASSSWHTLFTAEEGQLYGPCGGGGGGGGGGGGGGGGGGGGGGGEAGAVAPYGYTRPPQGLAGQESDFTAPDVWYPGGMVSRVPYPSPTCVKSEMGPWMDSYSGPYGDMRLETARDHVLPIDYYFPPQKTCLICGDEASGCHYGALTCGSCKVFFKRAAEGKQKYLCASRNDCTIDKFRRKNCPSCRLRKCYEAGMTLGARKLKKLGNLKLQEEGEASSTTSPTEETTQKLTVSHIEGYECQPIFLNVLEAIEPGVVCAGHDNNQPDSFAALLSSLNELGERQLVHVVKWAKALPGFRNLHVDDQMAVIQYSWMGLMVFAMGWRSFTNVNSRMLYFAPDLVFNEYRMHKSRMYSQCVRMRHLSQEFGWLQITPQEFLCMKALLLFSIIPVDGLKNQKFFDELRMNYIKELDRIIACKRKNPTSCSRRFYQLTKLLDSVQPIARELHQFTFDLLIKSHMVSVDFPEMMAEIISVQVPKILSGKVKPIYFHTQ
Chain of Glucocorticoid receptor (Homo sapiens) (P04150 whole entry, looked up): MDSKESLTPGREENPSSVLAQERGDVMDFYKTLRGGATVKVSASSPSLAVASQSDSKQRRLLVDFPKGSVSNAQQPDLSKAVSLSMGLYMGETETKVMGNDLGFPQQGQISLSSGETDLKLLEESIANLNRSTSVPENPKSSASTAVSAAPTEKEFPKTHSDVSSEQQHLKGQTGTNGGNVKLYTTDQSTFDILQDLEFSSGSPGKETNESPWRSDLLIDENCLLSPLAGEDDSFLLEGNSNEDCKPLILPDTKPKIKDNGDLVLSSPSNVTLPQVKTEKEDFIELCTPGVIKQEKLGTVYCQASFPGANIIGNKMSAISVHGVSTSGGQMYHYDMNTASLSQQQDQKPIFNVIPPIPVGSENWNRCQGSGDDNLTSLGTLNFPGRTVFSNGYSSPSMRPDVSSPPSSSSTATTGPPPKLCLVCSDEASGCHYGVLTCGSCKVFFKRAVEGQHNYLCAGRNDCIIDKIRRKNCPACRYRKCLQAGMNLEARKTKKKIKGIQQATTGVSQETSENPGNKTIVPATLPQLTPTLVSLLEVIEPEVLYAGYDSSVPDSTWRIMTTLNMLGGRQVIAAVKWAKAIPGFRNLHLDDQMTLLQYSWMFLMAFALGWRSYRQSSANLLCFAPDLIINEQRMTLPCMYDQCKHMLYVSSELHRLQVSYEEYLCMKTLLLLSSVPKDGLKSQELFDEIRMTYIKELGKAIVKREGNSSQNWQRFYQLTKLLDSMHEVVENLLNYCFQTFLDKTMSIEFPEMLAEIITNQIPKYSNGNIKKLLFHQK

For `COc1cc2c(cc1OC)[C@@H]1CC(=O)[C@@H](CC(C)C)CN1CC2`, the compound was called inactive in assay [1], in assay [2], in assay [3], in assay [4], in [5] and in assay [6]. Besides, the call in assay [7], in assay [8] and in assay [9] was inactive. The Potency is 23.7 µM (active) in assay [10], 21.1 µM (active) in assay [11] and 29.8 µM (active) in assay [12]. Also, the Potency result in assay [13] and in assay [14] was “inactive” throughout.
Regarding `COc1ccc(OC)c(Cl)c1`, the compound was classed as inactive in assay [1], in assay [2], in assay [3], in [4], in assay [5] and in [6]. Besides, the outcome in assay [7], in assay [8], in assay [9], in [15] and in assay [16] was inactive. Also, the Potency result in [10], in [11], in [12], in assay [13], in assay [14] and in [17] was “inactive” each time.
Regarding `CC(C)C[C@H](NC(=O)CNC(=O)[C@H](Cc1ccc(O)cc1)NC(=O)[C@H](CO)NC(=O)[C@H](Cc1c[nH]c2ccccc12)NC(=O)[C@H](Cc1cnc[nH]1)NC(=O)[C@@H]1CCC(=O)N1)C(=O)N[C@@H](CCCN=C(N)N)C(=O)N1CCC[C@H]1C(=O)NCC(N)=O` (stereo in doubt), the compound was called inactive in [1], in assay [2], in assay [3], in assay [4], in assay [5] and in [6]. Also, the call in assay [7], in assay [8] and in assay [9] was inactive. Further, the Potency result in [10], in [11], in [12], in [13] and in [14] was “inactive” throughout.
In the case of `NNc1nnc(NN)c2ccccc12`, the call in assay [1], in assay [2], in [3], in [4], in [5] and in [6] was inactive. For the same compound, the call in assay [7], in assay [8] and in assay [9] was inactive. Besides, the Potency result in [10], in assay [11], in assay [12], in assay [13] and in [14] was “inactive” in each case.
For the compound `CN=C(NC#N)Nc1ccc(C2=NNC(=O)CC2C)cc1` (stereo not drawn), the compound was classed as inactive in assay [1], in [2], in [3], in assay [4], in assay [5] and in [6]. For the same compound, the compound was classed as inactive in [7] and in assay [8]. Further, the Potency result in [10], in [11], in assay [12] and in [13] was “inactive” each time.
Regarding `CC/C=C\CC1=C(C)CCC1=O`, the compound was called inactive in assay [1], in assay [2], in [3], in assay [4], in assay [5] and in assay [6]. Further, the compound was called inactive in assay [7], in [8], in assay [15] and in assay [16]. Besides, the Potency result in assay [10], in assay [11], in assay [12] and in [13] was “inactive” in each case.
For the compound `O=C(/N=N/C(=O)OCc1ccccc1)OCc1ccccc1`, the compound was called inactive in assay [1], in [2], in [3], in assay [4], in assay [5] and in assay [6]. Further, the outcome in assay [7], in [8] and in assay [9] was inactive. Moreover, the Potency result in assay [13] and in [14] was “inactive” each time.
In the case of `NCCS`, the result in [1], in [2], in assay [3], in assay [4], in [5] and in [6] was inactive. In addition, the compound was classed as inactive in assay [7], in assay [8] and in assay [9]. The Potency result in [10], in [11], in assay [12], in [13] and in [14] was “inactive” throughout.
Take `COCCOCCOCCOCCO`: the compound was called inactive in assay [1], in assay [2], in assay [3], in [4], in assay [5] and in [6]. Besides, the outcome in [7], in [8], in assay [15] and in assay [16] was inactive. For the same compound, the Potency entry in [10], in assay [11], in [12], in assay [13], in assay [18] and in assay [14] was “inactive” each time. Also, the Potency entry in assay [17] is “inactive”.
On to `Cc1cc2cc3c(C)cc(=O)oc3c(C)c2o1`, for which, in [1], the fluorescence, % of fluorescein is 0.0223% [at 18.6 µM]. In addition, the fluorescence, % of fluorescent control is 1.37% [at 18.6 µM] in [2], 0.147% [at 18.6 µM] in [4], 1.64% [at 18.6 µM] in assay [6] and 1.96% [at 18.6 µM] in assay [8]. For the same compound, the activity change in [3] is -0.0015% [at 18.6 µM]. Further, the fluorescence, % of Rose Bengal in assay [5] is -0.0947% [at 18.6 µM]. Moreover, the fluorescence, % of fluorescein control in assay [7] is -0.0028% [at 18.6 µM]. Also, the outcome in [9] was inactive. Also, the Potency entry in [10], in [11], in assay [12] and in [13] was “inactive” in each case.
As to `CCC(C)NC(N)=O` (stereo not drawn), the call in [1], in [2], in assay [3], in assay [4], in assay [5] and in assay [6] was inactive. Moreover, the compound was called inactive in assay [7], in assay [8], in assay [9], in assay [15] and in assay [16]. Besides, the Potency result in assay [10], in [12], in assay [13], in [18] and in assay [17] was “inactive” throughout.
Turning to `Nc1cccc(O)c1`, the call in assay [1], in assay [2], in assay [3], in assay [4], in assay [5] and in assay [6] was inactive. For the same compound, the outcome in assay [7] and in [8] was inactive. Also, the Potency result in assay [19], in assay [10], in [11], in [13] and in [14] was “inactive” throughout.
In the case of `CCOC(=O)c1ncn2c1CN(C)C(=O)c1cc(F)ccc1-2`, the outcome in assay [1], in [2], in assay [3], in [4], in assay [5] and in [6] was inactive. Further, the compound was classed as inactive in assay [7], in assay [8], in assay [9], in assay [15] and in [16]. Moreover, the Potency result in assay [10], in assay [11], in [12], in assay [13], in assay [18] and in [14] was “inactive” each time. Moreover, the Potency entry in [17] was “inactive”.
With `C[C@@H]1O[C@@H](O[C@@H]2[C@@H](O)[C@H](OCCc3ccc(O)c(O)c3)O[C@H](CO[C@@H]3O[C@H](CO)[C@@H](O)[C@H](O)[C@H]3O)[C@H]2OC(=O)/C=C/c2ccc(O)c(O)c2)[C@H](O)[C@H](O)[C@H]1O`, the result in [1], in assay [2], in assay [3], in [4], in assay [5] and in assay [6] was inactive. Also, the outcome in assay [8] and in assay [9] was inactive. Further, the Potency entry in assay [19], in assay [13] and in [14] was “inactive” in each case.
